This note sets out measurements from PubChem BioAssay (NCATS).

Assay [1] is described as follows: qHTS assay for small molecule agonists of the antioxidant response element (ARE) signaling pathway measured by Nrf2-dependant transcriptional activity (AID 720636; active = well fitted curve in the direction sought with a large enough effect in the repeat runs; an effect the other way counts as inactive or inconclusive; note: % of control where 0% means no effect). In a few lines: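 ARE-luc HepG2 cells carrying an Nrf2-responsive luciferase reporter were plated in medium with 1% dialyzed FBS, left 6 hr at 37 C to attach, then exposed to compound for 16 hr. Luciferase luminescence was read after ONE-Glo addition.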

Assay [2] can be described thus: qHTS assay for small molecule antagonists of the retinoid-related orphan receptor gamma (ROR-gamma) signaling pathway - cell viability counter screen (AID 720652; active = well fitted curve in the direction sought with a large enough effect in the repeat runs; an effect the other way counts as inactive or inconclusive;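 note: compound exposure lasted 16 hr before ATP read; % is set by controls: 0 for no effect and ±100 for the full control effect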). In short, it runs like this: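 Cytotoxicity counter screen: intracellular ATP (CellTiter-Glo luminescence) measured in the doxycycline-induced CHO RORE-luciferase reporter line after 16 hr compound exposure at 37 C, 5% CO2.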

Assay [3] is described as follows: qHTS assay for small molecule agonists of the antioxidant response element (ARE) signaling pathway measured by Nrf2-dependant transcriptional activity - cell viability counter screen (AID 720653; active = well fitted curve in the direction sought with a large enough effect in the repeat runs; an effect the other way counts as inactive or inconclusive; note: % is set by controls: 0 for no effect and ±100 for the full control effect). Conditions: ARE-bla HepG2 viability, CellTiter-Glo ATP luminescence, 16 h; max response: stronger effect = lower value. In short, it runs like this: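 Cytotoxicity counter screen: intracellular ATP quantified by CellTiter-Glo luminescence in the same ARE-bla HepG2 plates, after 16 h compound exposure and a 2 h beta-lactamase substrate step.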
In general terms: Quantitative high-throughput screening tests each substance at several concentrations.

The nature of assay [4]: qHTS assay for cell viability of HEK293 cells (AID 743288). Note: % is set by controls: 0 for no effect and ±100 for the full control effect; nearly all actives have a fitted effect of over 50% in size. The following applies: ATP luminescence (CellTiter-Glo), 18 h; max response: stronger effect = lower value. In a few lines: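 HEK293, 18 h, 37 C, ATP luminescence. Cells at 2,000/well were allowed at least 5 h to settle before dosing; CellTiter-Glo developed 30 min at RT.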
Assay [5] is described as follows: qHTS assay for cell viability of the p53RE-bla HCT-116 cell line (AID 743292). Note: % is set by controls: 0 for no effect and ±100 for the full control effect; nearly all actives have a fitted effect of over 55% in size. In a few lines: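 CellSensor p53RE-bla HCT-116 cells, 4,000/well, preincubated 5 h at 37 C, then exposed to compounds in DMSO for 16 h at 37 C. Viability read as CellTiter-Glo luminescence (intracellular ATP) after 30 min at room temperature.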
Assay [6] can be described thus: qHTS profiling of the MIPE4 collection as inhibitors of Plasmodium falciparum (3D7) proliferation (AID 743344; call rule not given here;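 note: scaled between DMSO vehicle wells and 0.29 µM artemisinin as full inhibition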). Conditions: P. falciparum 3D7 in erythrocytes, SYBR Green DNA fluorescence, 72 h; at 28.5 µM (top of the series). In a few lines: (§1)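 Parasite DNA was quantified by SYBR Green I fluorescence (ex 485, em 535 nm) after overnight lysis in saponin/Triton buffer at room temperature. Cultures at 0.3% parasitemia and 2.5% hematocrit were first exposed to compound for 72 h at 37 C; signals were normalised to artemisinin (0.29 uM) and vehicle wells.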

Assay [7] is described as follows: qHTS profiling of the MIPE4 collection as inhibitors of Plasmodium falciparum (DD2) proliferation (AID 743345; call rule not given here). The following applies: P. falciparum Dd2 in erythrocytes, SYBR Green DNA, 72 h; at 28.5 µM (top of the series) unless noted. In short, it runs like this:
as §1

Assay [8] is described as follows: qHTS profiling of the MIPE4 collection as inhibitors of Plasmodium falciparum (DD2) proliferation (Rep 2) (AID 743346; call rule not given here). The following applies: P. falciparum Dd2 in erythrocytes, SYBR Green DNA, 72 h; at 28.5 µM (top of the series). In a few lines:
as §1

Assay [9] can be described thus: qHTS profiling of the MIPE4 collection as inhibitors of Plasmodium falciparum (HB3) proliferation (AID 743347; call rule not given here;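 note: plate controls were DMSO vehicle wells for no effect and artemisinin wells for full effect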). The following applies: P. falciparum HB3 in erythrocytes, SYBR Green DNA, 72 h; at 28.5 µM (top of the series). In a few lines: as §1
Assay [10] in a line: qHTS Assay for Identifying Gametocytocidal Compounds (AID 743244).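 Note: % is set by controls: 0 for no effect and ±100 for the full control effect; actives lower the fluorescent signal which means gametocytes are killed.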 The following applies: P. falciparum 3D7 stage III-V gametocytes, alamarBlue, 72 h; max response: stronger effect = lower value. In short, it runs like this: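 P. falciparum 3D7 stage III–V gametocytes (20,000 cells/well) were exposed to compounds for 72 h at 37 °C, 5% CO2. AlamarBlue was then added for 24 h; decreased resorufin fluorescence (Ex 525/Em 598 nm) indicated loss of viability.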

Assay [11] in a line: qHTS for Activators of Parkin Expression: LOPAC Validation Assay (FLuc Reporter) (AID 720573;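 note: 0% = DMSO and 100% = positive control compounds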). In a few lines:
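Readout is FLuc luminescence from neuronal reporter cells (Parkin promoter, FLuc plus NLuc) after 24 h compound exposure in dose response. Values normalized to neutral DMSO and positive-control compounds.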

Assay [12] addresses T1, Hexokinase-4 (Homo sapiens) + Glucokinase regulatory protein (Homo sapiens) (UniProt P35557+Q14397). The assay is described as follows: qHTS assay for inhibitors of recombinant human GCK-GKRP interaction: Diaphorase-coupled assay (AID 743205). In a few lines:
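Signal derives from resorufin generated by diaphorase, linked to GCK turnover of glucose (5 mM) and ATP (0.4 mM). Enzyme complex was added after a 20-minute compound preincubation and monitored for 30 minutes.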

The target in assay [13] is T1, Hexokinase-4 (Homo sapiens) + Glucokinase regulatory protein (Homo sapiens). Put plainly: qHTS assay for inhibitors of recombinant human GCK-GKRP interaction: ADP-Glo assay (AID 743206).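 Note: plate controls were DMSO plus enzyme for no effect and no enzyme for full effect.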 In short, it runs like this:
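Pin-transferred compounds meet a 15 nM GST-GCK/15 nM FLAG-GKRP/2 uM S6P mix (dispense concentrations). ATP is then added to 0.4 mM final with 5 mM glucose, and the reaction runs 60 min at room temperature. ADP is quantified luminescently.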

Assay [14] shares this target. Put plainly: qHTS assay for inhibitors of recombinant human GCK-GKRP interaction: HTRF assay (AID 743207).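 Note: 0% = DMSO with GCK present and -100% = DMSO wells lacking GCK.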 In short, it runs like this:
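Titration screening format: recombinant GST-GCK and FLAG-GKRP at 5 nM, S6P at 2 uM, labelled anti-tag antibodies, 60 min at RT, dual-wavelength HTRF readout.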

A short description of assay [15]: qHTS profiling for inhibitors of Plasmodium falciparum (3D7) proliferation (AID 743322).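 Note: infected erythrocytes exposed to compound for 72 h before lysis; 100% = DMSO vehicle wells and 0% = 0.29 µM artemisinin.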 The following applies: P. falciparum 3D7 proliferation; at 28.7 µM (top of the series) unless noted. In a few lines:
as §1

A short description of assay [16]: qHTS profiling for inhibitors of Plasmodium falciparum (DD2) proliferation (AID 743323; call rule not given here). Conditions: lower = more inhibition; at 28.7 µM (top of the series) unless noted. In short, it runs like this: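 SYBR Green fluorescence (ex 485, em 535 nm) of lysed cultures gives parasite DNA content; wells normalized to artemisinin (0.29 uM) and DMSO controls. Infected red cells: 0.3% parasitemia, 2.5% hematocrit, 72 h, 37 C.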

Where “and” joins values, the source holds several entries; their conditions need not be identical. Equal values may be shown once. Inconclusive results are not listed. Calls of active or inactive are those of the source. Unless noted, calls come from the whole dose curve; as a rule, active = well fitted curve in the direction sought with a large enough effect; inconclusive = small, poorly fitted or top-dose-only effect, or another doubt; inactive = no such curve, though single readings can be large; an effect the other way counts as inactive or inconclusive.

T1 sequence (P35557 whole entry, looked up): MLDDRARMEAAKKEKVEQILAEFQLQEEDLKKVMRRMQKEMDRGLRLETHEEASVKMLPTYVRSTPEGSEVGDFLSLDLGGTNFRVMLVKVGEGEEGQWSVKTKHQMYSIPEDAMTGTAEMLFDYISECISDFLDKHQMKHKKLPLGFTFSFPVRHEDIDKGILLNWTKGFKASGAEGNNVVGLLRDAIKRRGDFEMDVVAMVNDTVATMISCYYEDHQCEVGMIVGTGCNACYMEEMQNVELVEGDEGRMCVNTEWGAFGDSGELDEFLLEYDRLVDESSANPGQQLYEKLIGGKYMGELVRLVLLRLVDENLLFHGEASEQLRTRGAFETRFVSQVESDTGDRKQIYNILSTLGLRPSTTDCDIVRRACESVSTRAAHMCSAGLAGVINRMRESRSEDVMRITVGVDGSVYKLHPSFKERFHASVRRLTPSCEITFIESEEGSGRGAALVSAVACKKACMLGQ
T1 sequence (Q14397 whole entry, looked up): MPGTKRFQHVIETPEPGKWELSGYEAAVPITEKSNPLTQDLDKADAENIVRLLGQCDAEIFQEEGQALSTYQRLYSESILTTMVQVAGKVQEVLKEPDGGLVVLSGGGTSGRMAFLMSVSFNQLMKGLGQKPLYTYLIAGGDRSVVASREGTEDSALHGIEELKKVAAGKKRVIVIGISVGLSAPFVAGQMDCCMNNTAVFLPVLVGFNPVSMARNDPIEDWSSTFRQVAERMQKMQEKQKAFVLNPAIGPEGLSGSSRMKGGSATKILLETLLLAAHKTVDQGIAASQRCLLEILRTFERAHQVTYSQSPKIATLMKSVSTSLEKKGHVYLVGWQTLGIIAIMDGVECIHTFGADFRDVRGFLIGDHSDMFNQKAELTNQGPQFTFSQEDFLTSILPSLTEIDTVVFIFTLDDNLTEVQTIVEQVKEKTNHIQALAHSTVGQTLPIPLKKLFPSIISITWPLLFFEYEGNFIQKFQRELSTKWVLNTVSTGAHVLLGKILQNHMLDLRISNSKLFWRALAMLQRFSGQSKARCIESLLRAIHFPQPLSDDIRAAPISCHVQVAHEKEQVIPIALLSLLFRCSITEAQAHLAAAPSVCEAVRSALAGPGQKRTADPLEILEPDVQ

Turning to `CC(C)(O)C(=O)Nc1ccc([N+](=O)[O-])c(C(F)(F)F)c1`, the Potency entry in assay [1], in assay [2] and in assay [5] was “inactive” each time. The max response in assay [3] is -5.91% (inactive); in [4], -8.24% (inactive). The same compound had a parasite growth, % of DMSO control in [6] of 82.8%. The parasite growth remaining, % of DMSO control (lower = more inhibition) in assay [7] was determined as 97.4%. The compound also had a parasite growth, % of control (lower = inhibition) in assay [8] of 70.6%. The same compound displayed a growth, % of control in assay [9] of 79%.

In the case of `CC(O)CN1CCN(CC(=O)[O-])CCN(CC(=O)[O-])CCN(CC(=O)[O-])CC1.[Gd+3]` (stereo not given), the max response in assay [10] is 1.03% (inactive) and -10.9% (inactive).

On to `CCCN1CCC[C@H](c2cccc(O)c2)C1`, for which the compound was called inactive in [11], in [12], in assay [13] and in [14]. Besides, in assay [10], the max response was -8.29% (inactive) and 20.7% (inactive).

In the case of `CC(=O)NCCc1c[nH]c2ccccc12`, the result in assay [11], in assay [12], in assay [13] and in assay [14] was inactive. Further, in assay [10], the max response was 17.3% (inactive).

As to `NC1CCc2cc(O)c(O)cc2C1` (stereo not given), the result in assay [11], in assay [12], in [13] and in assay [14] was inactive. The max response in assay [10] is 20.3% (inactive).

For the compound `S=C(NC1CCCCC1)N1CCC(c2cnc[nH]2)CC1`, the compound was called inactive in assay [11], in assay [12], in [13] and in assay [14]. For the same compound, the max response in assay [10] was 16.5% (inactive).

For `NCCc1c[nH]c2ccccc12`, the compound was called inactive in [11], in assay [12], in assay [13] and in [14]. The max response in assay [10] is 11% (inactive).

Consider `C#CCOC(=O)C1=CCCN(C)C1`, for which the compound was classed as inactive in [11], in assay [12], in assay [13] and in assay [14]. Besides, the max response in assay [10] was 10.6% (inactive).

Turning to `c1ccc(C2(c3ccccc3)CC2C2=NCCN2)cc1` (stereo not given), the result in assay [11], in assay [12], in assay [13] and in assay [14] was inactive. Besides, in assay [10], the max response was -4.94% (inactive) and 21.7% (inactive).

As for `C/C=C(/C)C(=O)O[C@H]1C(C)=C2[C@H]([C@@H]1OC(=O)CCCCCCC)[C@@](C)(OC(C)=O)C[C@H](OC(=O)CCC)[C@@]1(O)[C@H]2OC(=O)[C@@]1(C)O`, the call in assay [11], in [12], in assay [13] and in [14] was inactive. The remaining parasite growth % (stronger effect = lower value) in [15] was -0.149%. This compound displayed an activity, percent of control in assay [16] of 1.02%.

For the compound `COC(=O)[C@@H](N)CCCN=C(N)N[N+](=O)[O-]`, the call in assay [11], in assay [12], in assay [13] and in assay [14] was inactive. Moreover, the max response in assay [10] was 6.28% (inactive). For the same compound, in assay [6], the parasite growth, % of DMSO control turned out to be 91.3%. Also, the parasite growth remaining, % of DMSO control (lower = more inhibition) in assay [7] was 94.8%. Besides, the parasite growth, % of control (lower = inhibition) in [8] stood at 82%. For the same compound, the growth, % of control in [9] came out at 92.1%.
